In PubChem BioAssay (EPA / NIEHS):
Values joined by “and” are separate entries in the source; they are usually repeats but may differ in a detail not shown here. Equal entries are not always repeated. More than one record can exist for a structure, and the calls need not agree. Active and inactive are the calls of the source. How the source made its calls: active means hit-call score of the fitted dose curve at least 0.9, where 1 is the maximum; inactive means score below 0.9.

Experiments:
[1] = read-out: E-selectin (Homo sapiens) (UniProt P16581); assay: BSK_SAg_Eselectin: BioMAP Diversity Plus: SAg Assay for Eselectin Biomarker Activity (AID 2283091); conditions: primary human HUVEC with PBMC; actives raise or lower the signal
Outline: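 Co-culture: HUVEC + PBMC. Dose compound; 24 h. ELISA for E-selectin. Bidirectional fit vs DMSO.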

[2] = read-out: Monokine induced gamma interferon (MIG), CXCL9 (gene 4283); assay: BSK_SAg_MIG: BioMAP Diversity Plus: SAg Assay for Monokine induced gamma interferon (MIG) Biomarker Activity (AID 2283092); conditions: primary human HUVEC with PBMC; actives raise or lower the signal
Outline: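 Values reflect bidirectional fitting of ELISA-measured MIG against DMSO vehicle, taken 24 h after dosing of a co-culture of human umbilical vein endothelial cells and peripheral blood mononuclear cells.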

[3] = BSK_SAg_PBMCCytotoxicity: PBMC Cytotoxicity Assessment in the BioMAP Diversity Plus: SAg Assay (AID 2283093); conditions: primary human HUVEC with PBMC;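 further: fitted both ways against DMSO so a hit may be loss or gain of signal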;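 on AC50: PBMC superantigen activated with SEB plus TSST-1 one hour after compound addition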
Outline: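 PBMC viability by Alamar Blue reduction, fluorescence read at 546/580 nm after 6 h dye exposure. Cells were dosed 1 h before SEB plus TSST-1 activation (20 ng/mL final each), then held 90 h; endothelial/PBMC human co-culture.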

[4] = read-out: Interleukin-8 (IL8), CXCL8 (gene 3576); assay: BSK_SAg_IL8: BioMAP Diversity Plus: SAg Assay for Interleukin-8 (IL8) Biomarker Activity (AID 2283094); conditions: primary human HUVEC with PBMC; actives raise or lower the signal
Outline: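 Chemicals were dosed onto a human endothelial–PBMC co-culture, and IL-8 was quantified by ELISA after 24 h. Both increases and decreases were fitted relative to DMSO.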

[5] = BSK_SAg_Proliferation: Cell Proliferation Assessment in the BioMAP Diversity Plus: SAg Assay (AID 2283095); conditions: primary human HUVEC with PBMC;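 further: relative cell number as total protein by SRB absorbance in sub-confluent culture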
Outline: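 Absorbance of sulforhodamine B at 560 nm reports total protein in a human vascular endothelial/PBMC co-culture after 96 h chemical exposure. Gain or loss of signal is fitted in both directions against DMSO.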

[6] = BSK_SAg_SRB: Viability Assessment in the BioMAP Diversity Plus: SAg Assay (AID 2283096); conditions: primary human HUVEC with PBMC;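 further: cells read one day after compound addition; hits may be either gain or loss of signal compared with DMSO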
Outline: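 Compounds were added to a human vascular co-culture of umbilical vein endothelium and PBMC. After 24 h, parallel cultures were fixed with 10% TCA, stained with 0.1% sulforhodamine B and read at 560 nm. Gain or loss of signal was fitted relative to DMSO.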

E-selectin (Homo sapiens), sequence (P16581 whole entry, looked up): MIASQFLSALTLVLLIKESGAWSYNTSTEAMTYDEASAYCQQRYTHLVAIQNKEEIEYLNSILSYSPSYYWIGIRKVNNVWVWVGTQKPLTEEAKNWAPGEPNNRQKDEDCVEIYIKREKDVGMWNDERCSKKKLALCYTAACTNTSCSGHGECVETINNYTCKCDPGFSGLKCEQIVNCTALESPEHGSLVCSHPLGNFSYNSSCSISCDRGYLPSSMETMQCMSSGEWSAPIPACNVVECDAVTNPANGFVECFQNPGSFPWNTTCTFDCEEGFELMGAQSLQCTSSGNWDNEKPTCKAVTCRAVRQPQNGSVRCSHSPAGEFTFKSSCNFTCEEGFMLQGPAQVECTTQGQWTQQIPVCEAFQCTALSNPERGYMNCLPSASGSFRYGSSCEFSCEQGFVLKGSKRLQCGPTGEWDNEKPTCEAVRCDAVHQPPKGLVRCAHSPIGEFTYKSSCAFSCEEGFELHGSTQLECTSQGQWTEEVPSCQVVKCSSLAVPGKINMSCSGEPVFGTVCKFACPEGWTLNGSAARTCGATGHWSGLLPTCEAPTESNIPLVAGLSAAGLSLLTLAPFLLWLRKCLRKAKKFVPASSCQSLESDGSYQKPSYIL

| SMILES | AC50 [1] | outcome [2] | AC50 [3] | outcome [3] | AC50 [4] | outcome [4] | outcome [5] | AC50 [6] | outcome [6] | outcome [1] | AC50 [5] | AC50 [2] |
| --- | --- | --- | --- | --- | --- | --- | --- | --- | --- | --- | --- | --- |
| NS(=O)(=O)C(F)(F)C(F)(F)C(F)(F)C(F)(F)C(F)(F)C(F)(F)F | 41.7 µM (active) and 21.7 µM (active) | inactive | 11.8 µM (active) | inactive | 30 µM (active) | inactive | inactive | 55.3 µM (active) | inactive |  |  |  |
| OCC(F)(F)C(F)(F)C(F)(F)C(F)(F)C(F)(F)C(F)(F)C(F)(F)C(F)(F)CO |  | inactive | 43.8 µM (active) and 50.7 µM (active) |  |  | inactive | inactive |  | inactive | inactive | 45.5 µM (active) |  |
| O=C(O)C(F)(F)C(F)(F)C(F)(F)C(F)(F)C(F)(F)C(F)(F)C(F)F |  | inactive |  | inactive |  | inactive | inactive |  | inactive | inactive |  |  |
| O=S(=O)(Cl)C(F)(F)C(F)(F)C(F)(F)C(F)(F)C(F)(F)C(F)(F)C(F)(F)C(F)(F)F | 37.5 µM (active) | inactive |  | inactive |  | inactive | inactive | 43.2 µM (active) and 55.5 µM (active) |  | inactive |  |  |
| FC(F)(F)C(F)(F)C(F)(F)C(F)(F)C(F)(F)C(F)(F)C(F)(F)CCI |  | inactive |  | inactive |  | inactive | inactive |  | inactive | inactive |  |  |
| OCC(O)CC(F)(F)C(F)(F)C(F)(F)C(F)(F)F (centres undefined) |  | inactive |  | inactive |  | inactive | inactive |  | inactive | inactive |  |  |
| CCOC(C=C(C)CCC=C(C)C)OCC |  | inactive |  | inactive |  | inactive |  |  | inactive | inactive | 34.4 µM (active) |  |
| C[Si](Cl)(Cl)CCC(F)(F)C(F)(F)C(F)(F)C(F)(F)C(F)(F)C(F)(F)F |  | inactive |  | inactive |  | inactive | inactive |  | inactive | inactive |  |  |
| O=C(O)C(F)(F)OC(F)(F)C(F)(F)OC(F)(F)C(F)(F)OC(F)(F)F |  | inactive |  | inactive |  | inactive | inactive |  | inactive | inactive |  |  |
| CCN(CC)c1ccc(C=O)cc1 |  | inactive |  | inactive |  | inactive | inactive |  | inactive | inactive |  |  |
| CO[Si](C)(CCC(F)(F)C(F)(F)C(F)(F)C(F)(F)C(F)(F)C(F)(F)F)OC |  | inactive |  | inactive |  | inactive | inactive |  | inactive | inactive |  |  |
| O=C(Cl)C(F)(F)C(F)(F)C(F)(F)C(F)(F)C(F)(F)C(F)(F)F |  | inactive |  | inactive |  | inactive | inactive |  | inactive | inactive |  |  |
| NC(=O)C(F)(F)C(F)(F)C(F)(F)C(F)(F)C(F)(F)C(F)(F)C(F)(F)F |  | inactive |  | inactive |  | inactive | inactive |  | inactive | inactive |  |  |
| O=C(O)C(F)(F)C(F)(F)C(F)(F)OC(F)(F)F |  | inactive |  | inactive |  | inactive | inactive |  | inactive | inactive |  |  |
| OCC(O)CC(F)(F)C(F)(F)C(F)(F)C(F)(F)C(F)(F)C(F)(F)C(F)(F)C(F)(F)F (centres undefined) |  | inactive |  | inactive |  | inactive | inactive |  | inactive | inactive |  |  |
| NCC(F)(F)C(F)(F)C(F)(F)C(F)(F)C(F)(F)C(F)(F)F |  | inactive |  | inactive |  | inactive | inactive |  | inactive | inactive |  |  |
| O=S(=O)(OCC(F)(F)F)C(F)(F)C(F)(F)C(F)(F)C(F)(F)F |  | inactive |  | inactive | 30 µM (active) | inactive | inactive |  | inactive | inactive |  |  |
| NC(=O)C(F)(F)C(F)(F)C(F)(F)F |  | inactive |  | inactive |  | inactive | inactive |  | inactive | inactive |  |  |

| SMILES | AC50 [1] | outcome [2] | AC50 [3] | outcome [3] | AC50 [4] | outcome [4] | outcome [5] | AC50 [6] | outcome [6] | outcome [1] | AC50 [5] | AC50 [2] |
| --- | --- | --- | --- | --- | --- | --- | --- | --- | --- | --- | --- | --- |
| O=C(F)C1(F)C(F)(F)C(F)(F)C(F)(F)C(F)(F)C1(F)F |  | inactive |  | inactive |  | inactive | inactive |  | inactive | inactive |  |  |
| O=C(O)CCC(F)(F)C(F)(F)C(F)(F)F |  | inactive |  | inactive |  | inactive | inactive |  | inactive | inactive |  |  |
| CCOC(=O)CC(=O)C(F)(F)C(F)(F)F |  | inactive |  | inactive |  | inactive | inactive |  | inactive | inactive |  |  |
| OCC(F)(F)C(F)(F)C(F)(F)C(F)(F)C(F)(F)C(F)(F)CO |  | inactive |  | inactive |  | inactive | inactive |  | inactive | inactive |  |  |
| FC(F)(F)C(F)(F)C(F)(F)CC1CO1 (centres undefined) |  | inactive |  | inactive |  | inactive | inactive |  | inactive | inactive |  |  |
| C=CC(=O)OCC(F)(F)C(F)(F)C(F)(F)C(F)(F)C(F)(F)C(F)(F)C(F)(F)C(F)F | 30 µM (active) | inactive | 26.8 µM (active) and 16.6 µM (active) |  | 20.8 µM (active) | inactive |  |  | inactive | inactive | 36.8 µM (active) and 27.1 µM (active) |  |
| COC(F)(C(F)F)C(F)(F)F (centres undefined) |  | inactive |  | inactive |  | inactive | inactive |  | inactive | inactive |  |  |
| OCCCC(F)(F)C(F)(F)C(F)(F)C(F)(F)C(F)(F)C(F)(F)C(F)(F)C(F)(F)F | 52 µM (active) and 54 µM (active) |  | 17.3 µM (active) and 14.4 µM (active) |  | 43.2 µM (active) and 37 µM (active) |  |  | 27 µM (active) and 47.8 µM (active) |  |  | 10.2 µM (active) and 14.6 µM (active) | 53.4 µM (active) and 53.2 µM (active) |
| O=S(=O)(O)CCC(F)(F)C(F)(F)C(F)(F)C(F)(F)C(F)(F)C(F)(F)C(F)(F)C(F)(F)F |  | inactive |  | inactive |  | inactive | inactive |  | inactive | inactive |  |  |
| OC(O)C(F)(F)C(F)(F)F |  | inactive |  | inactive |  | inactive | inactive |  | inactive | inactive |  |  |
| O=C(O)C(F)(F)C(F)(F)C(F)(F)C(=O)O |  | inactive |  | inactive |  | inactive | inactive |  | inactive | inactive |  |  |
| CC(C)(C)c1cc(CCC(=O)NCCCCCCNC(=O)CCc2cc(C(C)(C)C)c(O)c(C(C)(C)C)c2)cc(C(C)(C)C)c1O |  | inactive |  | inactive |  | inactive | inactive |  | inactive | inactive |  |  |
| C=CC(=O)OCCC(F)(F)C(F)(F)C(F)(F)C(F)(F)F | 40.1 µM (active) and 40 µM (active) | inactive | 30 µM (active) |  | 33 µM (active) and 30.1 µM (active) |  |  |  | inactive |  | 30 µM (active) |  |
| NC(=O)C(F)(F)C(F)(F)C(F)(F)C(F)(F)C(N)=O |  | inactive |  | inactive |  | inactive | inactive |  | inactive | inactive |  |  |
| OCC(F)(F)C(F)(F)C(F)(F)CO |  | inactive |  | inactive |  | inactive | inactive |  | inactive | inactive |  |  |
| O=C(O)C(F)(F)C(F)(F)C(F)(F)OC(F)(C(F)(F)F)C(F)(F)F |  | inactive |  | inactive |  | inactive | inactive |  | inactive | inactive |  |  |
| NC(=O)C(F)(F)C(F)(F)C(F)(F)C(F)F |  | inactive |  | inactive |  | inactive | inactive |  | inactive | inactive |  |  |
| O=C(Cl)C(F)(F)C(F)(F)C(F)(F)C(F)(F)C(F)(F)C(F)(F)C(F)(F)F |  | inactive |  | inactive |  | inactive | inactive |  | inactive | inactive |  |  |
